{
  "source": "PubChem BioAssay (NCI)",
  "note": "About 79,000 compounds went through this panel and 15% of them were active in at least one assay; those are over-represented in the sample as a whole. Unmarked numbers belong to inactive results. The source made the active and inactive calls. Cut-off read from the data, not from the text of the source: active = growth inhibition above about 70%; inactive = the rest.",
  "data": [
    {"assay": "NCI Yeast Anticancer Drug Screen. Data for the rad50 strain (AID 155);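 note: 0% = growth of vehicle-only cultures of the same strain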", "details": "S. cerevisiae rad50 strain growth inhibition; at 5.0 µM (retest, dose inferred, filed as 0.5); stronger effect = higher value", "outline": "(§1)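 Readout: growth inhibition relative to vehicle-treated cultures. Compound exposure was carried out in a genetically defined yeast strain deficient in DNA damage repair.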", "values": [
      {"smiles": "O=C(/C=C/c1cccc(Cl)c1)c1ccccc1", "growth inhibition": "16%"},
      {"smiles": "COc1cccc(N2C(=O)C3CC(CC(C)(C)C)c4c([nH]c5ccccc45)C3C2=O)c1", "note": "(stereo not given)", "growth inhibition": "10%"},
      {"smiles": "O=C1c2ccccc2NC(=O)C2C1C(c1ccccc1)CC2(O)c1ccccc1", "note": "(stereo not given)", "growth inhibition": "7%"},
      {"smiles": "CCOC(=O)C1SC(=Nc2ccc(Cl)cc2)N=C1C", "note": "(stereo not given)", "growth inhibition": "14%"},
      {"smiles": "COC(=O)c1nc(=S)[nH]c(C(=O)OC)c1C(=O)c1ccccn1", "growth inhibition": "7%"},
      {"smiles": "Cn1c2c(c3ccccc31)CCN1C[C@@H]3CCCC[C@H]3C[C@@H]21", "growth inhibition": "0%"},
      {"smiles": "CCCCCCCCCCCC1=NCCN1CCNCCCC", "growth inhibition": "6%"},
      {"smiles": "CN=C(N)N/N=C(\\C)c1ccc2c(c1)Cc1cc(/C(C)=N/NC(N)=NC)ccc1-2", "growth inhibition": "63%"},
      {"smiles": "O=C(Nc1ccccc1)OCCc1ccc(Br)cc1", "growth inhibition": "-10%"},
      {"smiles": "CN(C)CC/C(=N\\Nc1ccc(Cl)cc1)c1ccccc1", "growth inhibition": "98% (active)"},
      {"smiles": "O=C1Nc2ccccc2/C1=N\\N=c1/scc(-c2ccccc2)n1-c1ccccc1", "growth inhibition": "13%"},
      {"smiles": "CC(C)(C)C(=O)CC(=O)C(F)(F)C(F)(F)C(F)(F)F.CC(C)(C)C(=O)CC(=O)C(F)(F)C(F)(F)C(F)(F)F.CC(C)(C)C(=O)CC(=O)C(F)(F)C(F)(F)C(F)(F)F.[Fe]", "growth inhibition": "21%"},
      {"smiles": "COc1cc(N=Nc2cccc(S(N)(=O)=O)c2)c2ccccc2c1N", "growth inhibition": "-6%"},
      {"smiles": "O=C(/C=C/C(=O)OCCCl)OCCCl", "growth inhibition": "5%"},
      {"smiles": "CCc1ccccc1NC(=O)C1=C(C)NC(C)=C(C(=O)Nc2c(CC)cccc2CC)C1c1ccc2c(c1)OCO2", "note": "(stereo not given)", "growth inhibition": "30%"},
      {"smiles": "Oc1c(Cl)cc(Cl)c2cccnc12", "growth inhibition": "56%"},
      {"smiles": "COc1ccc2c(c1)[n+]([O-])c(-c1ccccc1)c(N)[n+]2[O-]", "growth inhibition": "47%"},
      {"smiles": "O=c1cccccc1[O-].O=c1cccccc1[O-].O=c1cccccc1[O-].[Sm+3]", "growth inhibition": "33%"},
      {"smiles": "CCCCCCCCCCCCCCCCNc1ccn(C2CC(OP(=O)(O)OCC3OC(n4cc(CC)c(=O)[nH]c4=O)CC3O)C(CO)O2)c(=O)n1", "note": "(stereo not given)", "growth inhibition": "73% (active)"},
      {"smiles": "Nc1ccccc1OCC(O)CN1CCN(Cc2ccccc2)CC1", "note": "(stereo not given)", "growth inhibition": "-7%"},
      {"smiles": "O=S(=O)(O)c1ccc(O)c2cc(Nc3ccccc3)ccc12", "growth inhibition": "-3%"},
      {"smiles": "CCOC(=O)/C(=C\\c1ccc(-c2ccccc2)cc1)C(C)=O", "growth inhibition": "0%"},
      {"smiles": "O=C(C(Oc1ccc(Cl)cc1)Oc1ccc(Cl)cc1)N(O)c1ccccc1OCc1ccccc1", "growth inhibition": "14%"},
      {"smiles": "CN(C)CC1CCC/C(=C\\c2ccc(Cl)cc2)C1=O", "note": "(stereo not given)", "growth inhibition": "-15%"},
      {"smiles": "COc1ccc(/C=N/Nc2ccccc2)cc1", "growth inhibition": "7%"},
      {"smiles": "O=C1c2ccccc2-c2ccccc2C(=O)C1(Br)Br", "growth inhibition": "-5%"},
      {"smiles": "CC(=O)Nc1ccc(C(=O)n2[nH]c(C)c(/C=C3\\C(=O)C=Cc4ccccc43)c2=O)cc1", "growth inhibition": "27%"},
      {"smiles": "CC1OC2CC(=O)OC2C2=C1C(=O)c1c(O)cccc1C2=O", "note": "(stereo not given)", "growth inhibition": "99% (active)"},
      {"smiles": "CCOC(=O)C(CCSC)C(=O)OCC", "growth inhibition": "-1%"},
      {"smiles": "C[CH2][Sn]([CH2]C)([O]C(=O)c1cccc(OC)c1)[O][Sn]([CH2]C)([CH2]C)[O]C(=O)c1cccc(OC)c1", "growth inhibition": "31%"},
      {"smiles": "O=C(Nc1ccccc1)Oc1c(Cl)c(Cl)c(Cl)c(Cl)c1Cl", "growth inhibition": "19%"},
      {"smiles": "CCN(CC)CCNc1ccc2nnn3c4ccc([N+](=O)[O-])cc4c(=O)c1c23", "growth inhibition": "16%"},
      {"smiles": "CCCCCCN(CCCCCC)CCC(=O)c1ccc2cc(Br)c3ccccc3c2c1", "growth inhibition": "26%"},
      {"smiles": "COC(=O)/C=C1/Nc2ccc(Cl)cc2C(=O)NC1=O", "growth inhibition": "44%"},
      {"smiles": "CN(C)COC(=S)SCN(C)C", "growth inhibition": "98% (active)"},
      {"smiles": "Clc1ccc(-c2noc(CN3CCCCC3)n2)cc1", "growth inhibition": "10%"},
      {"smiles": "CCCCCCCCCCCCCC(=O)OCC(O)CO", "note": "(stereo not given)", "growth inhibition": "2%"},
      {"smiles": "CCC[CH2][Sn]([CH2]CCC)([O]C(=O)c1cccc(F)c1)[O]C(=O)c1cccc(F)c1", "growth inhibition": "26%"},
      {"smiles": "CCCCCCCCCCCCCCCCC1CCc2ccccc21", "note": "(stereo not given)", "growth inhibition": "4%"},
      {"smiles": "CCOC(=O)NCCCc1ccc2oc3ccccc3c2c1", "growth inhibition": "-1%"}
    ]},
    {"assay": "NCI Yeast Anticancer Drug Screen. Data for the rad50 strain (AID 155);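 note: 0% = growth of vehicle-only cultures of the same strain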", "details": "S. cerevisiae rad50 strain growth inhibition; at 50.0 µM (retest, dose inferred, filed as 5.0); stronger effect = higher value", "outline": "as §1", "values": [
      {"smiles": "O=C(/C=C/c1cccc(Cl)c1)c1ccccc1", "growth inhibition": "98% (active)"},
      {"smiles": "COc1cccc(N2C(=O)C3CC(CC(C)(C)C)c4c([nH]c5ccccc45)C3C2=O)c1", "note": "(stereo not given)", "growth inhibition": "33%"},
      {"smiles": "O=C1c2ccccc2NC(=O)C2C1C(c1ccccc1)CC2(O)c1ccccc1", "note": "(stereo not given)", "growth inhibition": "87% (active)"},
      {"smiles": "CCOC(=O)C1SC(=Nc2ccc(Cl)cc2)N=C1C", "note": "(stereo not given)", "growth inhibition": "56%"},
      {"smiles": "COC(=O)c1nc(=S)[nH]c(C(=O)OC)c1C(=O)c1ccccn1", "growth inhibition": "93% (active)"},
      {"smiles": "Cn1c2c(c3ccccc31)CCN1C[C@@H]3CCCC[C@H]3C[C@@H]21", "growth inhibition": "55%"},
      {"smiles": "CCCCCCCCCCCC1=NCCN1CCNCCCC", "growth inhibition": "75% (active)"},
      {"smiles": "CN=C(N)N/N=C(\\C)c1ccc2c(c1)Cc1cc(/C(C)=N/NC(N)=NC)ccc1-2", "growth inhibition": "94% (active)"},
      {"smiles": "O=C(Nc1ccccc1)OCCc1ccc(Br)cc1", "growth inhibition": "-9%"},
      {"smiles": "CN(C)CC/C(=N\\Nc1ccc(Cl)cc1)c1ccccc1", "growth inhibition": "99% (active)"},
      {"smiles": "O=C1Nc2ccccc2/C1=N\\N=c1/scc(-c2ccccc2)n1-c1ccccc1", "growth inhibition": "72% (active)"},
      {"smiles": "CC(C)(C)C(=O)CC(=O)C(F)(F)C(F)(F)C(F)(F)F.CC(C)(C)C(=O)CC(=O)C(F)(F)C(F)(F)C(F)(F)F.CC(C)(C)C(=O)CC(=O)C(F)(F)C(F)(F)C(F)(F)F.[Fe]", "growth inhibition": "85% (active)"},
      {"smiles": "COc1cc(N=Nc2cccc(S(N)(=O)=O)c2)c2ccccc2c1N", "growth inhibition": "98% (active)"},
      {"smiles": "O=C(/C=C/C(=O)OCCCl)OCCCl", "growth inhibition": "95% (active)"},
      {"smiles": "CCc1ccccc1NC(=O)C1=C(C)NC(C)=C(C(=O)Nc2c(CC)cccc2CC)C1c1ccc2c(c1)OCO2", "note": "(stereo not given)", "growth inhibition": "30%"},
      {"smiles": "Oc1c(Cl)cc(Cl)c2cccnc12", "growth inhibition": "96% (active)"},
      {"smiles": "COc1ccc2c(c1)[n+]([O-])c(-c1ccccc1)c(N)[n+]2[O-]", "growth inhibition": "98% (active)"},
      {"smiles": "O=c1cccccc1[O-].O=c1cccccc1[O-].O=c1cccccc1[O-].[Sm+3]", "growth inhibition": "33%"},
      {"smiles": "CCCCCCCCCCCCCCCCNc1ccn(C2CC(OP(=O)(O)OCC3OC(n4cc(CC)c(=O)[nH]c4=O)CC3O)C(CO)O2)c(=O)n1", "note": "(stereo not given)", "growth inhibition": "97% (active)"},
      {"smiles": "Nc1ccccc1OCC(O)CN1CCN(Cc2ccccc2)CC1", "note": "(stereo not given)", "growth inhibition": "23%"},
      {"smiles": "O=S(=O)(O)c1ccc(O)c2cc(Nc3ccccc3)ccc12", "growth inhibition": "-26%"},
      {"smiles": "CCOC(=O)/C(=C\\c1ccc(-c2ccccc2)cc1)C(C)=O", "growth inhibition": "93% (active)"},
      {"smiles": "O=C(C(Oc1ccc(Cl)cc1)Oc1ccc(Cl)cc1)N(O)c1ccccc1OCc1ccccc1", "growth inhibition": "49%"},
      {"smiles": "CN(C)CC1CCC/C(=C\\c2ccc(Cl)cc2)C1=O", "note": "(stereo not given)", "growth inhibition": "99% (active)"},
      {"smiles": "COc1ccc(/C=N/Nc2ccccc2)cc1", "growth inhibition": "97% (active)"},
      {"smiles": "O=C1c2ccccc2-c2ccccc2C(=O)C1(Br)Br", "growth inhibition": "8%"},
      {"smiles": "CC(=O)Nc1ccc(C(=O)n2[nH]c(C)c(/C=C3\\C(=O)C=Cc4ccccc43)c2=O)cc1", "growth inhibition": "100% (active)"},
      {"smiles": "CC1OC2CC(=O)OC2C2=C1C(=O)c1c(O)cccc1C2=O", "note": "(stereo not given)", "growth inhibition": "99% (active)"},
      {"smiles": "CCOC(=O)C(CCSC)C(=O)OCC", "growth inhibition": "-2%"},
      {"smiles": "C[CH2][Sn]([CH2]C)([O]C(=O)c1cccc(OC)c1)[O][Sn]([CH2]C)([CH2]C)[O]C(=O)c1cccc(OC)c1", "growth inhibition": "69%"},
      {"smiles": "O=C(Nc1ccccc1)Oc1c(Cl)c(Cl)c(Cl)c(Cl)c1Cl", "growth inhibition": "98% (active)"},
      {"smiles": "CCN(CC)CCNc1ccc2nnn3c4ccc([N+](=O)[O-])cc4c(=O)c1c23", "growth inhibition": "35%"},
      {"smiles": "CCCCCCN(CCCCCC)CCC(=O)c1ccc2cc(Br)c3ccccc3c2c1", "growth inhibition": "85% (active)"},
      {"smiles": "COC(=O)/C=C1/Nc2ccc(Cl)cc2C(=O)NC1=O", "growth inhibition": "56%"},
      {"smiles": "CN(C)COC(=S)SCN(C)C", "growth inhibition": "98% (active)"},
      {"smiles": "Clc1ccc(-c2noc(CN3CCCCC3)n2)cc1", "growth inhibition": "38%"},
      {"smiles": "CCCCCCCCCCCCCC(=O)OCC(O)CO", "note": "(stereo not given)", "growth inhibition": "2%"},
      {"smiles": "CCC[CH2][Sn]([CH2]CCC)([O]C(=O)c1cccc(F)c1)[O]C(=O)c1cccc(F)c1", "growth inhibition": "26%"},
      {"smiles": "CCCCCCCCCCCCCCCCC1CCc2ccccc21", "note": "(stereo not given)", "growth inhibition": "4%"},
      {"smiles": "CCOC(=O)NCCCc1ccc2oc3ccccc3c2c1", "growth inhibition": "97% (active)"}
    ]}
  ]
}
